The text below walks through data of PubChem BioAssay AID488890 (Southern Research Specialized Biocontainment Screening …, 2010).

Hit rate of the full screen: of about 320,000 compounds, about 1,300 (0.41%) were called active. Inconclusive results (about 3%) are left out. The rule behind the calls is not given here. The list is a sample of the results. Potency and affinity values are given separately.

The assay in a line: growth inhibition of non-replicating M. tuberculosis (AID 488890).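 Note: plate controls were DMSO cells for no effect and high antibiotic wells for full effect.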 As to conditions: Mycobacterium tuberculosis non-replicating, at 25 µM, stronger effect = higher value.
For orientation: inhibition means the drop in the measured response relative to a control, in per cent. As to `CCOc1ccc2oc(C(=O)OCC(=O)NC3CCCC3)c(C)c2c1`, the inhibition turned out to be 9.82%.

Take `O=C(c1ccc2c(c1)CCN2S(=O)(=O)c1ccccc1)N1CCN(c2ccc(F)cc2)CC1`: the inhibition came out at 18.7%.

As to `NC(=O)c1sc2nc(N3CCOCC3)c3c(c2c1N)CCCC3`, the inhibition amounted to 3.31%.

`CCN(CC)CCOC(=O)C(Cc1ccco1)Cc1cccc2ccccc12` (centres undefined): the inhibition is 12.1%.

With `COc1ccc2c(c1OC)C(=O)OC2Nc1nc(-c2cc3ccccc3oc2=O)cs1` (centres undefined), the inhibition is 2.83%.

In the case of `COc1cc(S(=O)(=O)N2CCOCC2)cc(C(=O)OCC(=O)NC2CCCCC2)c1OC`, the inhibition is -1.4%.

Consider `O=C(/C=C/c1cc([N+](=O)[O-])ccc1OC(F)F)Nc1cccc(OC(F)F)c1`, for which the inhibition came to 0.25%.

For the compound `COCCn1c(=NC(=O)CSCC(=O)N2CCOCC2)sc2ccccc21`, the inhibition was -8.23%.

Regarding `Cn1cccc1C(=O)OCC(=O)Nc1cccc(S(=O)(=O)N2CCOCC2)c1`, the inhibition is -0.69%.

As to `COC(=O)C1=C(c2ccc(OC)c(OC)c2)C[C@@H]2CC[C@H]1N2C(=O)NCc1cc(C)oc1C(F)(F)F`, the inhibition is -13.9%.

As to `Oc1cccc(Nc2nc(-c3ccccc3Cl)nc3ccccc23)c1`, the inhibition stood at 1.57%.

On to `O=C(Nc1ccc(NC(=O)c2cc3ccccc3o2)cc1)c1ccco1`, for which the inhibition turned out to be 2.59%.

In the case of `O=C(COC(=O)c1cc2ccccc2o1)c1ccccc1`, the inhibition was 51.9%.

For `O=C(O)c1ccc(NC(=O)c2cc3ccccc3o2)cc1`, the inhibition came to 19.5%.

On to `CC(=O)Nc1cccc(NC(=O)c2cc3ccccc3o2)c1`, for which the inhibition amounted to 32.4%.

In the case of `O=C(Nc1ccccc1)c1ccc(OC(=O)c2cc3ccccc3o2)cc1`, the inhibition was 45.2%.

On to `Cc1ccc(C)c(NC(=O)c2cc3ccccc3o2)c1`, for which the inhibition is 75.5%.

Take `CC(C)C(=O)Nc1cccc(NC(=O)c2cc3ccccc3o2)c1`: the inhibition was 2.48%.

On to `Cc1ccnc(NC(=O)c2oc3ccccc3c2C)c1`, for which the inhibition was found to be 20.3%.

For the compound `O=C(CSCc1cnn(-c2ccccc2)c1-n1cccc1)N1CCN(Cc2ccccc2)CC1`, the inhibition is 2.12%.

As for `C=CC[C@@H](CC(=O)N[C@H](CO)Cc1ccccc1)C(=O)N[C@@H](COC(=O)[C@@H](CC=C)CC(=O)OC(C)(C)C)Cc1c[nH]c2ccccc12`, the inhibition is 61%.

For the compound `CCN(Cc1ccccc1)C(=O)CSc1nc(C)cc(=O)[nH]1`, the inhibition amounted to 10.7%.

With `Nc1c(C(=O)Nc2cccc(F)c2)nnn1-c1cccc(C(F)(F)F)c1`, the inhibition was -17.3%.

For the compound `COc1cc(C[C@@H]2C(=O)OC[C@H]2Cc2ccc(OC)c(OC)c2)ccc1O`, the inhibition was -6.61%.

For the compound `O=S(=O)(NCC(c1ccco1)N1CCCCC1)c1ccccc1C(F)(F)F` (centres undefined), the inhibition amounted to 5.94%.

`Cc1ccc(C(=O)N(C)CCOc2ccccc2)cc1S(=O)(=O)N1CCCCC1`: the inhibition was determined as 14.5%.

For `O=C(NC1CCCCC1)C(c1cccs1)N(CCCN1CCOCC1)C(=O)c1ccc(-c2ccccc2)[nH]1` (centres undefined), the inhibition was 44.4%.

Take `COc1ccc(NC(=O)c2cc3ccccc3o2)cc1OC`: the inhibition is 53.8%.

For the compound `CC(=O)c1ccc(NC(=O)c2cc3ccccc3o2)cc1`, the inhibition is 76.8%.
